The campaign covered roughly 2,300 compounds. About 1,500 (65%) were called active. No rule for the calls is given here. The set was probably picked from earlier hits. Not all results are given here.
Assay: PubChem AID 2252;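 also: 100% = mean of untreated cell control wells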
Conditions: THP-1 viability, CellTiter-Glo luminescence, 72 h; min viability: minimum viability across concentrations, stronger effect = lower value, concentration not given here; series mostly up to 50 µM; viability: at the top concentration

SMILES | viability
COCCn1nnnc1C(c1cccc(OC)c1OC)N1CCN(C2CCCCC2)CC1 (stereo not given) | 84% (inactive)
O=C(O)C1CCCCC1C(=O)NCCc1ccncc1 (stereo not given) | 83.8% (inactive)
O=C(Nc1nccs1)c1ccc(Cl)cc1[N+](=O)[O-] | 82.4% (inactive)
Cc1ccc2c(c1)C1CN(C)CCC1N2C(=O)COc1ccccc1F (stereo not given) | 96% (inactive)
CCc1nc(C)ccc1OCC(=O)NCCCN(C)C | 86.1% (inactive)
CN1C(=O)NC(c2cccc(O)c2)C(C(=O)c2cccs2)C1(O)C(F)(F)F (stereo not given) | 94.4% (inactive)
Cc1cccc(N2C(=O)CS/C2=N\NC(=O)c2ccc(Br)cc2)c1C | 98% (inactive)
N#Cc1nc(Cc2cccc3ccccc23)oc1NCCCN1CCOCC1 | 85.9% (inactive)
Cc1ccc(/C=N/NC(=O)Cc2cccn2C)cc1 | 84.8% (inactive)
O=C(Cc1ccccc1)NCC(=O)Nc1cccc(Cl)c1 | 92.3% (inactive)
CC(=O)c1ccc(NC(=O)CN2CCCCCC2)cc1 | 102% (inactive)
CSC(=Nc1ccc(Cl)cc1)N[n+]1ccccc1 | 86.7% (inactive)
CC(=O)Nc1ccc(S(=O)(=O)Nc2nc3ccccc3nc2Nc2cccc(S(N)(=O)=O)c2)cc1 | 92% (inactive)
COCCNC(=O)c1cccc(OC2CCN(Cc3ccccc3C)CC2)c1 | 87.3% (inactive)
Cc1ccc(C(=O)N/N=C\c2sccc2C)cn1 | 93.3% (inactive)
CN(C)CCCOC(=O)c1sc2ccccc2c1Cl | 98.1% (inactive)
COc1c2ccccc2nc2ccccc12 | 83.5% (inactive)
CCn1cc(C(=O)O)c(=O)c2cc(F)c(N3CCN(C(=S)NC(=O)c4ccc(Br)cc4)CC3)cc21 | 86.4% (inactive)
O=C(NCc1ccccc1)N[C@@H](Cc1c[nH]c2ccccc12)C(=O)O | 103% (inactive)
CCn1cc(C(=O)NCCO)c(=O)c2cc(F)c(N3CCN(C)CC3)cc21 | 88.8% (inactive)
CCn1nnnc1NCc1cccc(Cl)c1 | 86.5% (inactive)
O=C(O)c1cn(-c2ccc(F)cc2)c2cc(Cl)c(F)cc2c1=O | 92.6% (inactive)

SMILES | viability
COc1cccc(NC(=O)CSc2nncn2-c2ccccn2)c1 | 99.8% (inactive)
O=C(NC1CC1)C1CCN(C2CCN(C(=O)Cc3ccc(F)cc3)CC2)CC1 | 103% (inactive)
O=C(NC(CO)C(O)c1ccc([N+](=O)[O-])cc1)C(Cl)Cl (stereo not given) | 85.8% (inactive)
CN1CCCN(S(=O)(=O)c2ccc3ccccc3c2)CC1 | 82.4% (inactive)
NS(=O)(=O)OCCCc1ccc(C(F)(F)F)cc1 | 94% (inactive)
N#CCC(=O)N/N=C/c1ccccc1Cl | 105% (inactive)
COc1ccc(-c2nc3ccc(C(=O)NCC(OC)OC)cc3nc2-c2ccc(OC)cc2)cc1 | 81.2% (inactive)
Cc1cc(C)c(S(=O)(=O)Nc2ccccc2C(=O)OCC(=O)NCc2ccccc2)c(C)c1 | 95.1% (inactive)
CCOC(=O)c1cccc(NC(=O)c2cccs2)c1 | 85.5% (inactive)
Cc1ccc(NC(=O)c2cc(NC(=O)CCCC(=O)O)ccc2Cl)cc1Cl | 84.2% (inactive)
O=C(CCCOc1ccc(Cl)cc1Cl)NNC(=O)C1CCC1 | 91.4% (inactive)
CCCCN1/C(=C/c2cccc[n+]2C)Sc2cc(NC(C)=O)ccc21 | 96.2% (inactive)
CC(C)CC(=O)N1CCN(C(=O)CCC2CCCC2)CC1 | 94.8% (inactive)
O=C(NCc1cccnc1)C1c2ccccc2C(=O)N1Cc1ccccc1 (stereo not given) | 100% (inactive)
O=Cc1ccc(O)cc1O | 88.5% (inactive)
CCC(C)NC(=O)c1cn(CC)c2cc(N3CCN(C)CC3)c(F)cc2c1=O (stereo not given) | 108% [at 25 µM] (inactive)
Cc1ccn2cc(-c3ccc4c(c3)NC(=O)CO4)nc2c1 | 84.1% (inactive)
O=C(CN(C(=O)CNS(=O)(=O)c1ccccc1)C1CCCC1)NCc1ccco1 | 101% (inactive)
O=c1[nH]cc(N=Cc2cc([N+](=O)[O-])ccc2O)c(=O)[nH]1 | 90.4% (inactive)
CC(Sc1nc2ccccc2o1)C(=O)O (stereo not given) | 88.5% (inactive)
Cc1cc(C)cc(CSc2nnc(C)c(=O)[nH]2)c1 | 95.4% (inactive)
CCCCN(C)C(=O)c1ccc(S(=O)(=O)N2CCOCC2)cc1 | 100% (inactive)

SMILES | viability
COc1ccc(-c2nnn(-c3ccc(Cl)cc3Cl)c2N)cc1 | 84% (inactive)
Cc1cc(C)c2c(N)c(C(=O)c3ccc(Cl)c(Cl)c3)sc2n1 | 100% (inactive)
Cn1c(-c2ccc(CN3CCCCC3)o2)nc2ccccc21 | 84.1% (inactive)
O=C(NCC1CCCO1)c1cc2ccccc2oc1=O (stereo not given) | 100% (inactive)
CN(C)C(=O)CSc1nnc(Cc2ccc([N+](=O)[O-])cc2)o1 | 88.6% (inactive)
CSc1nc2ccc(Cl)cc2[nH]1 | 86% (inactive)
Cn1cc(S(=O)(=O)NCC2CCCO2)c(=O)n(C)c1=O (stereo not given) | 84.8% (inactive)
CN1C2=CC=CC=CC2=[N+](C)C12C=CC(=[N+]([O-])[O-])C=C2[N+](=O)[O-] (stereo not given) | 80.8% [at 25 µM] (inactive)
Cc1cc(N2CCCCC2)c(F)cc1[N+](=O)[O-] | 106% (inactive)
O=C(N/N=C/c1ccc(-c2ccc(Br)cc2)o1)c1ccc2c(c1)OCO2 | 86% (inactive)
Cc1ccc(-n2ncc3c(=O)[nH]cnc32)c(C)c1 | 88.9% (inactive)
CC(=O)N1CSCC1C(=O)N1CCN(c2ccc(N3CCOCC3)nn2)CC1 (stereo not given) | 88.5% (inactive)
CCCCNC(=O)NS(=O)(=O)c1ccc(C(=O)OC)o1 | 95.1% (inactive)
O=C(c1cccs1)N1CCC(N2CCN(c3ccccc3)CC2)CC1 | 86.8% (inactive)
N#Cc1c(/N=C/c2cccs2)sc2c1CCCCC2 | 93.7% (inactive)
Cc1ccc(NC(=O)CCNC(=O)c2ccccc2)cc1F | 105% (inactive)
Cc1c(/C=N/NC(=O)c2sc3ccccc3c2Cl)cnn1C | 96% (inactive)
Cc1cc(C)cc(N(C(=O)CNC(=O)c2cccs2)C(C(=O)NC2CCCC2)c2cccnc2)c1 (stereo not given) | 106% (inactive)
CC(C)OC(=O)Cn1c(=O)sc2ccccc21 | 95% (inactive)
CC(=O)Nc1cccc(NS(=O)(=O)Cc2ccc(Cl)cc2)c1 | 87.5% (inactive)
COc1ccc(C(=O)NNS(=O)(=O)c2ccccc2)cc1OC | 94.7% (inactive)
O=C(NCc1ccccc1)c1ccc(CNc2c(N3CCCC3)c(=O)c2=O)cc1 | 99.5% (inactive)

SMILES | viability
C[C@H]1COc2c(N3CCN(C)CC3)c(F)cc3c(=O)c(C(=O)O)cn1c23 | 95.3% (inactive)
CCCCc1cc(=O)oc2cc(C)cc(OCC(=O)NCC3CCC(C(=O)O)CC3)c12 (stereo not given) | 93.5% (inactive)
Cc1ccc(CNC(=O)CCC(=O)Nc2nnc(C)s2)cc1 | 93.7% (inactive)
CCOc1cc(S(=O)(=O)N2CCN(CC)CC2)ccc1Cl | 93.8% (inactive)
O=C(NCc1ccc2c(c1)OCO2)c1ccc2c(c1)C(=O)N(Cc1cccnc1)C2=O | 92.6% (inactive)
CCOC(=O)C1CCN(C(=O)CCc2nc3ccccc3[nH]2)CC1 | 101% (inactive)
NS(=O)(=O)c1ccc(CCNS(=O)(=O)c2cccc(C(=O)O)c2)cc1 | 108% (inactive)
O=C(NC(=O)c1ccccc1)OCC1CCCN2CCCCC12 (stereo not given) | 94.6% (inactive)
N=c1ccccn1CC(O)COc1ccccc1 (stereo not given) | 84.3% (inactive)
COc1cc(/C=C2/C(=O)NN(c3ccc(C)c(Cl)c3)C2=O)cc([N+](=O)[O-])c1O | 85.9% (inactive)
O=C(O)c1ccc(S(=O)(=O)NC2CC2)cc1 | 89.6% (inactive)
C#CCOCCOCCOCCNc1nc(N2CCN(C(=O)[C@H](Cc3ccc(O)cc3)n3cc([C@@H](N)C(C)CC)nn3)CC2)nc(N2CCN(C(=O)[C@H](Cc3cc4ccccc4[nH]3)n3cc([C@@H](N)Cc4ccc(O)cc4)nn3)CC2)n1 (stereo not given in full) | 97.5% (inactive)
NC1=NC(c2cccc(O)c2)n2c(nc3ccccc32)N1 (stereo not given) | 93.1% (inactive)
COc1ccc(CCC(=O)NCc2cn3ccccc3n2)cc1 | 101% (inactive)
O=C(NC(O)C(=O)c1ccccc1)c1ccc(F)cc1 (stereo not given) | 90.5% (inactive)
Cc1ccc(N2CC(C(=O)OCc3ccccc3F)CC2=O)cc1 (stereo not given) | 107% (inactive)
CCn1cc(C(=O)O)c(=O)c2cc(F)c(N3CCN(C(=S)NC(=O)c4ccccc4C)CC3)cc21 | 94.3% (inactive)
COCCN1CC(=O)N2C(c3cccc(OC)c3)c3[nH]c4ccccc4c3C[C@H]2C1=O (stereo not given in full) | 94.5% [at 25 µM] (inactive)
O=C(NC1CCCC1)c1ccc(Br)s1 | 80.1% (inactive)
Cc1cccc(NCN2C(=O)c3ccccc3C2=O)c1 | 102% (inactive)
Cc1cnc(NC(=O)CN2C(=O)C3CC=CCC3C2=O)s1 (stereo not given) | 94.9% (inactive)
CC(C)c1ccc(C2C(C#N)=C(N)Oc3c2oc(CO)cc3=O)cc1 (stereo not given) | 87.6% (inactive)

SMILES | viability
NC(=O)c1ccc(N=C2C(=O)Nc3ccc([N+](=O)[O-])cc32)cc1 | 93% (inactive)
CC(/C=C\c1cccnc1)=C/C(=O)O | 84.6% (inactive)
NCCCCCc1nnc(SCc2ccc(Cl)cc2Cl)o1 | 90.7% (inactive)
COc1cc2c(cc1OC)CN(C(=O)CCCN1C(=O)c3ccccc3C1=O)CC2 | 88.9% (inactive)
CCOC(=O)C1=C(C(C)=O)C(c2cccnc2)C(C#N)=C(N)O1 (stereo not given) | 92.3% (inactive)
O=C(CSc1nc2c(c(=O)n1-c1ccc(F)cc1)SCC2)NCc1ccco1 | 96.5% (inactive)
CC(C)n1cnnc1SCC(=O)Nc1ccc(Br)cc1F | 94.9% (inactive)
Cc1nn(C)c(C)c1NC(=O)c1ccc(S(=O)(=O)N(C)C)cc1 | 113% (inactive)
COc1ccc(C2C3=C(CC(C)(C)CC3=O)Nc3cc4c(cc32)OCO4)cc1 (stereo not given) | 91.7% (inactive)
O=c1ccnc(Sc2ncccc2[N+](=O)[O-])[nH]1 | 91.4% (inactive)
CC[C@H]1OC(=O)[C@H](C)[C@@H](O[C@H]2C[C@@](C)(OC)[C@@H](O)[C@H](C)O2)[C@H](C)[C@@H](O[C@@H]2O[C@H](C)C[C@H](N(C)C)[C@H]2O)[C@](C)(O)C[C@@H](C)CN(C)[C@H](C)[C@@H](O)[C@]1(C)O | 98.5% (inactive)
COc1cc(NS(=O)(=O)c2ccc(NC(=S)Nc3ccccc3)cc2)nc(OC)n1 | 91.8% (inactive)
O=C1CC(=O)CC(c2ccco2)C1 | 103% (inactive)
CCn1c(CNC(=O)c2ccc(OC)cc2)nnc1SC | 95.3% (inactive)
CC(=O)c1ccc(OC(=O)c2cc3ccccc3oc2=O)cc1 | 96.3% (inactive)
COc1ccc(NC(=O)c2ccc3nc[nH]c3c2)cc1 | 98.5% [at 25 µM] (inactive)
COC(=O)c1cn(C(=O)c2ccco2)c2ccccc12 | 83.7% (inactive)
CCN1CCN(Cc2ccc(NC(=O)c3ccc(C)c(NC(=O)C(=O)c4c[nH]c5ccccc45)c3)cc2C(F)(F)F)CC1 | 89.8% (inactive)
Cn1nnnc1SCC(=O)Nc1ccccc1-c1ccccc1 | 86.6% (inactive)
CCn1c(SCC(=O)Nc2oc(-c3ccccc3)c(-c3ccccc3)c2C#N)nnc1-c1ccco1 | 87.7% (inactive)
Cc1ncc(CC(=O)n2cc(C(=O)c3cc(F)ccc3O)cn2)s1 | 92.9% (inactive)
COc1ccc(C(CC(=O)O)NC(=O)C2CCCCC2)cc1 (stereo not given) | 98.9% (inactive)

Reference: PubChem BioAssay AID2252 (Southern Research Specialized Biocontainment Screening …, 2010)
